Out of some 5,500 compounds screened, about 2,000 (36%) were called active. Roughly 18% stayed inconclusive and do not appear here. Rule as the data show it: active = normalized growth mostly below about 0.91 (no sharp cut-off); inconclusive = no clear call, values can overlap the other calls; inactive = mostly above about 0.92. This is one part of the list.
Experiment: chemical genetic growth profiling, strain panel (AID 1159580);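 also: tested at 20 µM; growth read once vehicle control cultures reached saturation at 30 °C; 1 = growth at the plate median or of vehicle wells; lower values mean less growth of the strain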
Conditions: growth OD
[1] = S. cerevisiae deletion strains, locus YDL101C, strain DUN1, stronger effect = lower value
[2] = S. cerevisiae deletion strains, locus YHR030C, strain SLT2, stronger effect = lower value

Measured: normalized growth

CCCCCc1ccc(S(=O)(=O)Nc2ncc(C)cc2Br)cc1
active: [2] 0.568 | S. cerevisiae deletion strains, locus YKL048C, strain ELM1, stronger effect = lower value 0.793 | S. cerevisiae deletion strains, locus YLR113W, strain HOG1, stronger effect = lower value 0.674 | S. cerevisiae deletion strains, locus YPL256C, strain CLN2, stronger effect = lower value 0.792
inactive: S. cerevisiae deletion strains, locus YAR019C, strain CDC15, stronger effect = lower value 0.955 | S. cerevisiae deletion strains, locus YBL105C, strain PKC1, stronger effect = lower value 0.953 | S. cerevisiae deletion strains, locus YBR135W, strain CKS1, stronger effect = lower value 0.942 | S. cerevisiae deletion strains, locus YBR136W, strain MEC1, stronger effect = lower value 0.952 | S. cerevisiae deletion strains, locus YBR160W, strain CDC28, stronger effect = lower value 0.947 | S. cerevisiae deletion strains, locus YDL017W, strain CDC7, stronger effect = lower value 0.953 | S. cerevisiae deletion strains, locus YDL028C, strain MPS1, stronger effect = lower value 0.953 | [1] 0.962 | S. cerevisiae deletion strains, locus YDL108W, strain KIN28, stronger effect = lower value 0.951 | S. cerevisiae deletion strains, locus YDL132W, strain cdc53, stronger effect = lower value 0.962 | S. cerevisiae deletion strains, locus YDL214C, strain PRR2, stronger effect = lower value 0.832 | S. cerevisiae deletion strains, locus YDR052C, strain DBF4, stronger effect = lower value 0.962 | S. cerevisiae deletion strains, locus YDR054C, strain cdc34, stronger effect = lower value 0.945 | S. cerevisiae deletion strains, locus YDR226W, strain ADK1, stronger effect = lower value 0.959 | S. cerevisiae deletion strains, locus YDR477W, strain SNF1, stronger effect = lower value 0.873 | S. cerevisiae deletion strains, locus YER123W, strain YCK3, stronger effect = lower value 0.835 | S. cerevisiae deletion strains, locus YER133W, strain GLC7, stronger effect = lower value 0.884 | S. cerevisiae deletion strains, locus YFL009W, strain cdc4, stronger effect = lower value 0.957 | S. cerevisiae deletion strains, locus YFL029C, strain CAK1, stronger effect = lower value 0.949 | S. cerevisiae deletion strains, locus YFR003C, strain YPI1, stronger effect = lower value 0.959 | S. cerevisiae deletion strains, locus YFR019W, strain FAB1, stronger effect = lower value 0.939 | S. cerevisiae deletion strains, locus YFR028C, strain CDC14, stronger effect = lower value 0.95 | S. cerevisiae deletion strains, locus YGR040W, strain KSS1, stronger effect = lower value 0.865 | S. cerevisiae deletion strains, locus YGR052W, strain FMP48, stronger effect = lower value 0.847 | S. cerevisiae deletion strains, locus YGR092W, strain DBF2, stronger effect = lower value 0.769 | S. cerevisiae deletion strains, locus YHR079C, strain IRE1, stronger effect = lower value 0.835 | S. cerevisiae deletion strains, locus YHR082C, strain KSP1, stronger effect = lower value 0.857 | S. cerevisiae deletion strains, locus YHR205W, strain SCH9, stronger effect = lower value 0.702 | S. cerevisiae deletion strains, locus YIL147C, strain SLN1, stronger effect = lower value 0.96 | S. cerevisiae deletion strains, locus YJL095W, strain BCK1, stronger effect = lower value 0.789 | S. cerevisiae deletion strains, locus YJL128C, strain PBS2, stronger effect = lower value 0.852 | S. cerevisiae deletion strains, locus YJL157C, strain FAR1, stronger effect = lower value 0.863 | S. cerevisiae deletion strains, locus YJR016C, strain ILV3, stronger effect = lower value 0.96 | S. cerevisiae deletion strains, locus YJR066W, strain TOR1 (second series), stronger effect = lower value 0.856 | S. cerevisiae deletion strains, locus YJR066W, strain TOR1, stronger effect = lower value 0.906 | S. cerevisiae deletion strains, locus YKL067W, strain YNK1, stronger effect = lower value 0.853 | S. cerevisiae deletion strains, locus YKL101W, strain HSL1, stronger effect = lower value 0.78 | S. cerevisiae deletion strains, locus YKL193C, strain SDS22, stronger effect = lower value 0.964 | S. cerevisiae deletion strains, locus YKL203C, strain TOR2, stronger effect = lower value 0.936 | S. cerevisiae deletion strains, locus YLR133W, strain CKI1, stronger effect = lower value 0.845 | S. cerevisiae deletion strains, locus YLR403W, strain SFP1, stronger effect = lower value 0.779 | S. cerevisiae deletion strains, locus YML070W, strain DAK1, stronger effect = lower value 0.78 | S. cerevisiae deletion strains, locus YMR001C, strain CDC5, stronger effect = lower value 0.955 | S. cerevisiae deletion strains, locus YMR205C, strain PFK2 (second series), stronger effect = lower value 0.836 | S. cerevisiae deletion strains, locus YMR277W, strain FCP1, stronger effect = lower value 0.956 | S. cerevisiae deletion strains, locus YNL006W, strain LST8, stronger effect = lower value 0.968 | S. cerevisiae deletion strains, locus YNL020C, strain ARK1, stronger effect = lower value 0.796 | S. cerevisiae deletion strains, locus YNL161W, strain CBK1, stronger effect = lower value 0.961 | S. cerevisiae deletion strains, locus YNL183C, strain NPR1, stronger effect = lower value 0.806 | S. cerevisiae deletion strains, locus YNL207W, strain RIO2, stronger effect = lower value 0.968 | S. cerevisiae deletion strains, locus YNL222W, strain SSU72, stronger effect = lower value 0.951 | S. cerevisiae deletion strains, locus YNL307C, strain MCK1 (second series), stronger effect = lower value 0.811 | S. cerevisiae deletion strains, locus YOL078W, strain AVO1, stronger effect = lower value 0.95 | S. cerevisiae deletion strains, locus YOL136C, strain PFK27, stronger effect = lower value 0.818 | S. cerevisiae deletion strains, locus YOR061W, strain CKA2, stronger effect = lower value 0.815 | S. cerevisiae deletion strains, locus YOR119C, strain RIO1, stronger effect = lower value 0.893 | S. cerevisiae deletion strains, locus YOR231W, strain MKK1, stronger effect = lower value 0.783 | S. cerevisiae deletion strains, locus YOR329C, strain SCD5, stronger effect = lower value 0.957 | S. cerevisiae deletion strains, locus YPL031C, strain PHO85, stronger effect = lower value 0.882 | S. cerevisiae deletion strains, locus YPL153C, strain RAD53, stronger effect = lower value 0.829 | S. cerevisiae deletion strains, locus YPL204W, strain HRR25, stronger effect = lower value 0.843 | S. cerevisiae deletion strains, locus YPL209C, strain IPL1, stronger effect = lower value 0.955 | S. cerevisiae deletion strains, locus YPR025C, strain CCL1, stronger effect = lower value 0.955 | S. cerevisiae deletion strains, locus YPR106W, strain ISR1, stronger effect = lower value 0.921 | S. cerevisiae deletion strains, locus YPR111W, strain DBF20, stronger effect = lower value 0.903 | S. cerevisiae deletion strains, strain NNK1, stronger effect = lower value 0.923 | S. cerevisiae deletion strains, strain TSCII, stronger effect = lower value 0.955

CCCCCc1ccc(S(=O)(=O)Nc2cccnc2Oc2ccc(Cl)cc2)cc1
inactive: S. cerevisiae deletion strains, locus YAL013W, strain DEP1, stronger effect = lower value 0.988 | S. cerevisiae deletion strains, locus YBR229C, strain ROT2, stronger effect = lower value 1 | [1] 0.992 | S. cerevisiae deletion strains, locus YDL134C, strain PPH21, stronger effect = lower value 0.994 | S. cerevisiae deletion strains, locus YDR150W, strain NUM1, stronger effect = lower value 1 | S. cerevisiae deletion strains, locus YEL061C, strain CIN8, stronger effect = lower value 1 | S. cerevisiae deletion strains, locus YGR078C, strain PAC10, stronger effect = lower value 1 | [2] 0.965 | S. cerevisiae deletion strains, locus YHR087W, strain rtc3, stronger effect = lower value 0.987 | S. cerevisiae deletion strains, locus YJL187C, strain SWE1, stronger effect = lower value 0.998 | S. cerevisiae deletion strains, locus YJR043C, strain POL32, stronger effect = lower value 0.988 | S. cerevisiae deletion strains, locus YJR075W, strain HOC1, stronger effect = lower value 0.964 | S. cerevisiae deletion strains, locus YLR039C, strain RIC1, stronger effect = lower value 0.951 | S. cerevisiae deletion strains, locus YLR058C, strain SHM2 (second series), stronger effect = lower value 0.994 | S. cerevisiae deletion strains, locus YLR085C, strain ARP6, stronger effect = lower value 1 | S. cerevisiae deletion strains, locus YLR262C, strain YPT6, stronger effect = lower value 0.951 | S. cerevisiae deletion strains, locus YML094W, strain GIM5, stronger effect = lower value 0.998 | S. cerevisiae deletion strains, locus YMR219W, strain ESC1, stronger effect = lower value 0.996 | S. cerevisiae deletion strains, locus YMR263W, strain SAP30, stronger effect = lower value 0.997 | S. cerevisiae deletion strains, locus YMR307W, strain GAS1, stronger effect = lower value 0.992 | S. cerevisiae deletion strains, locus YNL128W, strain TEP1, stronger effect = lower value 1.01 | S. cerevisiae deletion strains, locus YNL153C, strain GIM3, stronger effect = lower value 1 | S. cerevisiae deletion strains, locus YNL298W, strain CLA4 (second series), stronger effect = lower value 1.01 | S. cerevisiae deletion strains, locus YNL322C, strain KRE1, stronger effect = lower value 0.995 | S. cerevisiae deletion strains, locus YNR030W, strain Alg12, stronger effect = lower value 0.984 | S. cerevisiae deletion strains, locus YOL006C, strain TOP1, stronger effect = lower value 0.986 | S. cerevisiae deletion strains, locus YPL055C, strain LGE1, stronger effect = lower value 0.989 | S. cerevisiae deletion strains, locus YPL241C, strain CIN2, stronger effect = lower value 1.08 | S. cerevisiae deletion strains, locus YPR135W, strain CTF4, stronger effect = lower value 1.02 | S. cerevisiae strains, strain wild type, stronger effect = lower value 1
